What all share (experiment): NCI-60 one-dose screen, 48 h (100 = growth as untreated, 0 = no growth, -100 = all killed)
Holding throughout (conditions): 10 µM unless noted

Assay [1] deals with NCI-H23 lung.
Assay [2] relates to NCI-H226 lung.
Assay [3] concerns NCI-H322M lung.
Assay [4] deals with HOP-62 NSCLC.
Assay [5] relates to NCI-H460 lung.
The test system of assay [6] is NCI-H522 lung.
Assay [7] has as its system A549/ATCC NSCLC.
Assay [8] relates to 786-0 renal.
Assay [9] relates to COLO 205 colon.
For assay [10], the system named is HOP-92 NSCLC.

The structures appear in SMILES notation. The panel holds about 83,000 compounds, 20% with a hit somewhere; the sample as a whole holds those more often.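 The endpoint reported here, percent growth, reads 100 for growth as untreated, 0 for no net growth and -100 for all cells dead.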 Values without a mark were called inactive. Calls of active or inactive are those of the source. How the source made its calls: active means growth percent below 10; inactive means the rest.

Data on 28 compounds can be found in PubChem BioAssay (NCI).

For the compound `Cn1cc(-c2cc(N)n3nc(-c4cn(C)c5ncccc45)cc3n2)c2cccnc21`, the growth in assay [1] is -33.1% (active); in [2], 86.5%; in assay [3], 104%; in assay [4] it was 86.1%; in [5], 79.5%; in assay [6], 77%. Besides, the figures for the growth in assay [7], in assay [8] and in assay [9] were 51.9%, 81.9% and 43.7%, respectively.

With `COc1ccc(C2CC(c3ccc(S(=O)(=O)NCCNc4nc(Nc5ccc(F)cc5)nc(N(C)C)n4)cc3)=Nc3c(N)nc(N)nc3N2)cc1` (configuration not stated), the growth in assay [1] was 90.4%; in assay [2], 84.4%; in assay [3], 96.6%; in assay [4], 90.3%; in assay [5], 73.6%; in assay [6], 89.4%. Also, the growth in assay [7] was 91.3%; in assay [8], 50.2%; in assay [9], 82.8%.

Regarding `CCCCCCCCc1ccc(S(=O)(=O)Nc2ccc(CC)cc2C(=O)O)cc1`, the growth in [1] was 97.3%; in assay [2], 88%; in assay [3] it was 95.2%; in [4], 99.6%; in assay [10], 71%; in assay [6], 91.4%. The growth is 91.9% in assay [7], 103% in assay [8] and 121% in assay [9].

With `CCCCSc1nc(Nc2ccc(C(C)=O)cc2)c(C#N)c(-c2ccc(OC)cc2)n1`, the growth in [1] was 60.8%; in assay [2] it was 31.3%; in assay [3] it was 75.4%; in assay [4] it was 73.9%; in assay [5], 27.6%; in [6], 87.8%. For the same compound, the growth in assay [7] was 45.5%; in [8], -12.4% (active); in assay [9], 82.3%.

Turning to `CCCSc1nc(Nc2ccc(S(N)(=O)=O)cc2)c(C#N)c(-c2cc(OC)c(OC)c(OC)c2)n1`, the growth in assay [1] was 43.4%; in assay [2] it was 32.7%; in assay [3], 51.7%; in assay [4], 32.5%; in assay [5], 16.5%; in [6] it was 18.2%. Moreover, the values for the growth in assay [7], in assay [8] and in assay [9] were 17.9%, 41.5% and 8.62% (active), respectively.

For `Cc1cc(=O)oc2cc(OCCOc3ccc(/C=C/C(=O)Nc4ccccc4N)cc3)ccc12`, the growth in assay [1] is 46.5%; in assay [2] it was 24.8%; in assay [3], 63%; in [4], 24.1%; in [10] it was 31%; in [6] it was 3.88% (active). Further, the growth in assay [7] was 30.3%; in assay [8], 23.4%; in assay [9] it was -24.8% (active).

Turning to `O=C(/C=C/Nc1ccc2oc(=O)ccc2c1)c1cc2cc(Br)ccc2oc1=O`, the growth in [1] is 98.8%; in assay [2] it was 101%; in assay [3], 104%; in assay [4] it was 95.4%; in assay [5] it was 114%; in assay [6], 101%. In addition, the growth in assay [7] is 101%; in assay [8], 103%; in [9], 131%.

As for `N=C1N=C(SCc2nc3ccccc3[nH]2)NC(=O)/C1=C/c1ccc(Cl)cc1`, the growth is 98.8% in [1]; 95.1% in assay [2]; 103% in assay [3]; 102% in assay [4]; 102% in assay [5]; 92.7% in assay [6]. The growth is 109% in assay [7], 118% in assay [8] and 110% in assay [9].

Turning to `COc1ccc(-c2nc3cc(C)ccc3n2CC(=O)N=Nc2c(O)[nH]c3ccc(Br)cc23)cc1`, the growth was -45.5% (active) in assay [1]; -13.4% (active) in assay [2]; 14.2% in [3]; -49.7% (active) in assay [4]; 8.15% (active) in [5]; 25% in [6]. The growth in assay [7] is -68.6% (active); in [8], 25.6%; in assay [9], -47.2% (active).

For the compound `Cn1cc(-c2cc3nc(-c4cn(C)c5ncc(Br)cc45)cc(N)n3n2)c2ccccc21`, the growth is -22.5% (active) in assay [1]; -2.09% (active) in [2]; -20.2% (active) in [3]; -34.5% (active) in assay [4]; -54.6% (active) in assay [5]; -70.6% (active) in assay [6]. Moreover, the growth in assay [7] is 2.3% (active); in assay [8] it was -87.7% (active); in assay [9], -81.4% (active).

As to `COc1ccc2c(c1)c(-c1cc3nc(-c4cn(C)c5ncccc45)cc(N)n3n1)cn2C`, the growth in assay [1] was 0.244% (active); in [2], -16.6% (active); in [3], -8.29% (active); in assay [4], -25.8% (active); in assay [5], -25.5% (active); in [6] it was -78.4% (active). Also, the figures for the growth in assay [7], in assay [8] and in assay [9] were -30.6% (active), -92% (active) and -74.1% (active), respectively.

On to `CC1CCCCN1CCCNC(=O)N/C(N)=N/c1nc2ccccc2s1` (configuration not stated), for which the growth is 58.8% in assay [1]; 48.5% in [2]; 77% in assay [3]; 59.6% in assay [4]; 42.2% in assay [5]; 72.2% in [6]. Besides, the growth is 47.3% in [7], 29.5% in assay [8] and -58.6% (active) in assay [9].

In the case of `Cc1ccc2c(c1)nc(-c1ccccc1)n2CC(=O)N=Nc1c(O)[nH]c2ccc(Br)cc12`, the growth in [1] is -80.1% (active); in [2], -72.4% (active); in assay [3], -46.4% (active); in [4] it was -58.7% (active); in [5], -22.4% (active); in [7] it was -45.4% (active). The growth is -88.1% (active) in assay [8] and -63% (active) in assay [9].

With `Cc1ccc([C@H]2C(C(=O)c3ccc(Cl)cc3)C3(N[C@@H]2c2ccccc2)C(=O)Nc2ccc(Cl)cc23)cc1` (some centres not stated), the growth in [1] is 52.8%; in assay [2], 61.4%; in [3], 67.4%; in [4], 65.1%; in assay [10] it was 16.6%; in assay [6], 43.9%. Besides, the figures for the growth in assay [7], in assay [8] and in [9] were 33.2%, 39.1% and 44.5%, respectively.

For `N#Cc1c(-c2ccccc2Cl)cc(-c2ccc3ccccc3c2)[nH]c1=O`, the growth in assay [1] is 38.8%; in assay [2], -24.5% (active); in assay [3] it was 28.1%; in assay [4], -7.48% (active); in [5], -13.8% (active); in assay [7], 17.5%. Further, the growth is -40.9% (active) in assay [8] and 108% in [9].

In the case of `CN(C)c1nc(NCCNS(=O)(=O)c2ccc(C3=Nc4c(N)nc(N)nc4NC(c4ccccc4)C3)cc2)nc(Nc2ccc(F)cc2)n1` (configuration not stated), the growth is 58.6% in assay [1]; 52.8% in [2]; 58.4% in assay [3]; 81.1% in assay [4]; 25.9% in assay [5]; 43.1% in [6]. For the same compound, the growth in assay [7] was 56.4%; in assay [8] it was 29.7%; in assay [9] it was 44%.

`COc1ccc(/C=C/c2nc3ccccc3c(=O)n2CC(=O)Nc2ccc(Cl)cc2)cc1`: the growth was 60.7% in [1]; 30.4% in [2]; 88.8% in [3]; 8.06% (active) in [4]; 22.6% in assay [5]; 23% in assay [7]. The values for the growth in [8] and in assay [9] were 27.5% and 74.6%, respectively.

For the compound `CC(C)CCNC(=O)N/C(N)=N/c1nc2ccccc2s1`, the growth in assay [1] was 46.9%; in assay [2], 52.1%; in [3], 83.1%; in assay [4], 73.6%; in assay [5] it was 66.5%; in [6] it was 54.2%. For the same compound, the growth in assay [7] is 64.6%; in [8], 80.9%; in [9] it was 103%.

As to `COc1ccc2[nH]c(O)c(N=NC(=O)Cn3c(-c4ccccc4)nc4cc(C)ccc43)c2c1`, the growth is 13.4% in assay [1]; 11.7% in assay [2]; 49.5% in assay [3]; 47.9% in [4]; 44.3% in [5]; 57% in assay [6]. Moreover, the growth in [7] was 15.3%; in [8], 4.55% (active); in assay [9], 64.5%.

`COc1ccc(-c2nc3cc(C)ccc3n2CC(=O)N=Nc2c(O)[nH]c3ccc(Cl)cc23)cc1`: the growth was -62.9% (active) in [1]; -34.1% (active) in [2]; 10.1% in assay [3]; -50.4% (active) in assay [4]; 10.6% in assay [5]; -62.4% (active) in assay [7]. Moreover, the figures for the growth in assay [8] and in [9] were 11% and -39.7% (active), respectively.

`CN(C)c1nc(NCCNS(=O)(=O)c2ccc(C(=O)/C=C/c3ccc(Cl)cc3)cc2)nc(Nc2ccc(F)cc2)n1`: the growth was -38.6% (active) in [1]; -53.3% (active) in [2]; 6.91% (active) in [3]; 15.4% in assay [4]; -67.9% (active) in assay [5]; -87.4% (active) in assay [6]. Further, the growth in assay [7] was -23.5% (active); in assay [8] it was -86% (active); in assay [9], -82.9% (active).

In the case of `O=C(CN1C(=O)/C(=C/c2ccccc2Cl)SC1=S)N1CCOCC1`, the growth in assay [1] is 98%; in [2] it was 77.9%; in [3], 95.3%; in assay [4], 116%; in assay [5] it was 107%; in assay [6] it was -74.8% (active). Also, the growth in assay [7] was 97.8%; in assay [8], 80.4%; in assay [9] it was 100%.

As to `CCCCSc1nc(NCCc2c[nH]c3ccccc23)c(C#N)c(-c2ccc(OC)cc2)n1`, the growth is 48.3% in assay [1]; 60.9% in assay [2]; 87.4% in assay [3]; 57% in assay [4]; 47.3% in assay [10]; 57.7% in assay [6]. In addition, the figures for the growth in [7], in assay [8] and in assay [9] were 61.3%, 54.8% and 74.6%, respectively.

`CNS(=O)(=O)c1ccc(Nc2ccc(C(F)(F)F)cc2)c(-c2cn(C)cn2)c1`: the growth in assay [1] is 72.9%; in assay [2], 48.8%; in [3] it was 59.1%; in assay [4], 95.3%; in assay [5], 33.7%; in [6] it was 36.5%. Further, the growth is 37.1% in assay [7], 61.2% in assay [8] and 53.1% in assay [9].

Turning to `CN(C)CCn1c2ccccc2c2nc3cc(C(F)(F)F)ccc3nc21`, the growth in [1] is 34.6%; in assay [2], 53.2%; in assay [3] it was 40.3%; in assay [4], 38.8%; in assay [5] it was 8.31% (active); in assay [6], 30.7%. The results for the growth in assay [7], in [8] and in assay [9] were 21.7%, 32.9% and 14%, respectively.

Turning to `Cn1cc(-c2cc(N)n3nc(-c4c[nH]c5ccccc45)cc3n2)c2cccnc21`, the growth was 47.6% in assay [1]; 71.2% in [2]; 44.7% in [3]; 62.6% in [4]; 2.29% (active) in [5]; 31.3% in assay [6]. Also, the growth in assay [7] was 51.7%; in assay [8], -81.3% (active); in assay [9], 40.2%.

As to `Cc1ccc(C2=NN(c3nc(-c4cc5ccccc5oc4=O)cs3)C(c3ccc(C)cc3)C2)cc1` (configuration not stated), the growth is 95.6% in assay [1]; 88.8% in assay [2]; 102% in assay [3]; 91.2% in assay [4]; 120% in assay [5]; 100% in [6]. Besides, the growth is 109% in [7], 110% in [8] and 111% in [9].

`Cc1nc(Nc2ncc(C(=O)Nc3c(C)cccc3Cl)s2)cc(N2CCN(CCCNC(=O)COc3ccc(C4CCC(=O)NC4=O)cc3)CC2)n1` (configuration not stated): the growth is 68.8% in assay [1]; 68.5% in assay [2]; 20.8% in [3]; 35.4% in [4]; 95.8% in assay [5]; 33.4% in assay [7]. The results for the growth in assay [8] and in assay [9] were 14.4% and 10.3%, respectively.
